An excerpt weighted towards active compounds, which were near 12% of everything screened.
Pf growth 96h: inhibits malaria parasite growth, 96 h; P. falciparum luciferase reporter growth, 96 h; 6.9% of 320,000 active; Potency, µM (top dose mostly 28.7 µM), without a hit: top-dose activity change, negative = inhibition, usual class: inhibitors; AID 504834; further: on the % scale 0 is the no-effect control and ±100 the full control effect
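Infected RBCs, 2% Hct / 0.05% parasitemia final; luciferase-reporter P. falciparum; cpd 96 h, 37 C, 5% CO2; luciferase detection reagent; luminescence.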
SARS PLpro yeast: inhibitors of SARS-CoV papain-like protease in yeast; AID 485353; S. cerevisiae expressing SARS-CoV PLpro, growth rescue; Potency, µM (top dose mostly 32.9 µM), without a hit: top-dose activity, positive = growth rescue, usual class: activators; 0.19% of 330,000 active; calls by dose curve; further: 0% is about no effect; nearly all actives have a fitted effect of over 55% in size
Pf growth 48h: P. falciparum growth inhibition at 48 hours (one generation) | P. falciparum luciferase growth in erythrocytes, 48 h | Potency, µM (doses to about 28.7 µM), without a hit: at the top dose activity change, negative = inhibition, hits mostly inhibitors | 5.9% of 310,000 active | AID 504832; further: on the % scale 0 is the no-effect control and ±100 the full control effect
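Luciferase-expressing P. falciparum in infected erythrocytes (2% hematocrit, 0.1% parasitemia final) in RPMI 1640/0.5% Albumax were exposed to compound for 48 hours at 37 C, 5% CO2; growth read as luminescence.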
HCV inh: HCV inhibition | Huh7.5.1 HCVcc-Cre infection, luciferase reporter, 44 h | AID 651820 | 3.4% of 340,000 active | Potency, µM (doses to about 41.8 µM), without a hit: top-dose activity change, negative = inhibition, most hits filed as inhibitors; further: on the % scale 0 is the no-effect control and ±100 the full control effect
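A cell-based infection assay in which seeded cells (1,000 per well) receive test compound after 4 h, are inoculated with HCVcc-Cre at approximately 0.5 moi, and are incubated 44 h before luminescence detection.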
AMA1-RON2 inh: disrupts binding of P. falciparum AMA1 to RON2. AID 720542. 0.2% of 360,000 active. Potency, µM (doses to about 58.2 µM), without a hit: top-dose activity change, negative = inhibition, most hits filed as inhibitors. AlphaScreen AMA1-biotinylated RON2 peptide binding;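 further: 0% = vehicle wells and -100% = peptide control; nearly all actives have a fitted effect of over 45% in size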
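AMA1 (3D7) with his tag at 25 nM final met compounds first, then biotinylated RON2 peptide at 25 nM; detection used donor plus acceptor beads, 10 µg/mL apiece, read by AlphaScreen after 30 min at room temperature.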
NS1 function inh: influenza NS1 inhibition. Potency, µM (titrated, usually from 46.1 µM), without a hit: at the highest dose activity, positive = more growth. 0.4% of 270,000 active; calls by dose curve; further: actives are rising curves; nearly all actives have a fitted effect of over 50% in size
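Compounds were scored for reversing the slow growth caused by influenza A NS1 in S. cerevisiae, measured by optical density at 600 nm. Assay medium contained 2% galactose at pH 6.0; NS1-free yeast of the same strain were the positive control.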
Numbers without * were called inactive; ? = inconclusive; . = no result given. Unless noted, the call rests on the fitted dose curve; in most records, active means well fitted curve in the direction sought with a large enough effect; inconclusive means small, poorly fitted or top-dose-only effect, or another doubt; inactive means no such curve, though single readings can be large; an effect the other way counts as inactive or inconclusive. Potency means the concentration at half of the fitted maximal effect.

SMILES	Pf growth 96h	SARS PLpro yeast	Pf growth 48h	HCV inh	AMA1-RON2 inh	NS1 function inh
O=C(NCC1CCCO1)/C(=C\c1ccc(Cl)cc1)NC(=O)c1ccccc1 (stereo not drawn)	0.828µM*	1.5%	27.3%	6.4%	-1.0%	-6.4%
CCOC(=O)C1(CCOc2ccccc2)CCN(Cc2ccc(OC)c(COC)c2)CC1	-161.6%	0.5%	0.0%	11.2µM*	?	9.2%
Cc1cn(CC(=O)NCCN2CCOCC2)c(=O)[nH]c1=O	.	.	.	12.8%	-2.8%	.
Cc1ccccc1/C=N/Nc1nc2ccccc2c(=O)n1O	46.8%	9.0%	35.1%	-2.9%	70.7%	-8.6%
O=C(O)COn1c(-c2ccccc2)nc2ccc(Cl)cc21	32.0%	0.2%	0.8%	15.5%	4.9%	0.0%
CCOC(=O)C1(Cc2ccccc2C)CCCN(S(=O)(=O)c2cccnc2)C1 (stereo not drawn)	10.4µM*	-3.7%	9.28µM*	-6.5%	3.6%	-6.2%
COc1ccccc1NC(=O)C(=O)N/N=C(\C)CC(=O)Nc1ccccc1C(F)(F)F	16.8%	-16.6%	?	-3.6%	75.0%	1.7%
Fc1ccc(Nc2nc(N3CCOCC3)nc(N3CCOCC3)n2)cc1	13.1µM*	-3.6%	-14.1%	-28.6%	2.7%	-11.0%
CCC(=O)Nc1cc(=O)[nH]c2nc(-c3ccc(Cl)cc3)nn12	?	-0.1%	0.262µM*	-4.3%	6.8%	-0.5%
Cc1cnc(CN(C)C(=O)CC2C(=O)NCCN2CCCc2ccccc2)[nH]1 (stereo not drawn)	-4.0%	?	15.4%	25.8%	10.7%	1.7%
COc1ccc(N(CC(=O)NCc2ccc(C)cc2)S(=O)(=O)c2c(C)noc2C)cc1	2.33µM*	0.5%	?	15.8%	2.0%	-2.9%
O=C(N/N=C/C(Cl)=C/c1ccc([N+](=O)[O-])cc1)C(=O)Nc1ccccc1C(=O)O	?	-1.5%	-16.7%	-10.4%	56.5%	9.3%
C=CCN(C)CC/C=C1\c2ccccc2CSc2ccccc21	?	-20.5%	?	?	14.1µM*	-9.3%
CC(=O)Nc1nc(C)c(-c2csc(Nc3cccc(C(C)=O)c3)n2)s1	6.9%	-3.6%	.	10µM*	14.9%	5.5%
COc1ccc(Nc2ncnc3c2cnn3Cc2ccc(C)cc2)cc1	.	-6.9%	-3.4%	11.2µM*	-10.7%	-0.4%
Cc1ccccc1C(=O)Nc1ccccc1N1CCN(C(=O)c2ccccc2)CC1	17.8%	-4.0%	11.7µM*	-15.0%	-9.1%	-7.9%
C=CCN1c2ccccc2[C@]23C[C@@H](C(=O)OC)N(C(=O)CC(C)C)C2=NC(C(=O)OC)=C(C(=O)OC)[C@H]13	?	-6.1%	?	7.94µM*	?	7.8%
COC(=O)C1=C(NC(=O)c2cccc(OC)c2)CCS1	4.15µM*	7.7%	20.3%	-14.0%	11.5%	-18.5%
O=C(COc1ccccc1C(=O)NCc1ccccn1)Nc1ccc(Br)cc1	-5.5%	-1.3%	-3.3%	-23.7%	-3.9%	.
C=CCn1c(-c2ccccc2OC)n[nH]c1=S	0.0%	2.4%	9.0%	3.9%	18.3%	8.6%
COc1ccc([C@H]2CC(=O)C=C(c3cccc(C(C)C)c3)C2)cc1OC	?	-10.7%	?	?	-21.3%	.
CCOC(=O)C1(Cc2cccc(Cl)c2)CCCN(C(=O)c2cccnc2)C1 (stereo not drawn)	4.65µM*	0.7%	16.3%	11.7%	-15.5%	3.5%
COc1ccc(CNC(=O)COC(=O)c2ccc(F)c(S(=O)(=O)N3CCOCC3)c2)cc1	.	3.6%	.	20.3%	-8.9%	.
Cc1cc(-c2nn(-c3ccccc3F)cc2CN2CCCC(C(N)=O)C2)c(C)s1 (stereo not drawn)	?	0.2%	?	9.7%	4.9%	-0.8%
Cc1cccc(C)c1NC(=O)CN(C)C(=O)C1CCN(c2ncnc3sc(C)c(C)c23)CC1	7.38µM*	-0.9%	?	?	-20.4%	.
COc1ccc(-c2cn(Cc3ccc(C(N)=O)cc3)c(-c3ccc(Cl)nc3)n2)cc1	33.0%	-5.2%	?	11.1%	-11.4%	.

Source: PubChem BioAssay (National Center for Advancing Translational Sciences (NCATS))
